Assay results reported in PubChem BioAssay (EPA / NIEHS).
Activity calls are given as the source filed them. How the source made its calls: active means hit-call score of the fitted dose curve at least 0.9, where 1 is the maximum; inactive means score below 0.9.

Test: ATG_M_61_CIS: Attagene CIS-FACTORIAL HepG2 Assay for M61 Transcription Factor (Internal Marker) (AID 2282937)
Conditions: HepG2 Attagene CIS-FACTORIAL M61 internal marker reporter; actives raise or lower the signal
Method: ATG_CIS is a cell-based, multiplexed-readout assay that uses HepG2, a human liver cell line, with measurements taken at 24 hours after chemical dosing in a 24-well plate.ATG_M_61_CIS is one of 52 assay component(s) measured or calculated from the ATG_CIS assay. It is designed to make measurements of mRNA induction, a form of inducible reporter, as detected with fluorescence intensity signals by Reverse transcription polymerase chain reaction (RT-PCR) and Capillary electrophoresis technology.Data from the assay component ATG_M_61_CIS was analyzed into 1 assay endpoint. This assay endpoint, ATG_M_61_CIS, was analyzed with bidirectional fitting relative to DMSO as the negative control and baseline of activity. Using a type of inducible reporter, measures of mRNA for gain or loss-of-signal activity can be used to understand the background control at the transcription factor-level as they relate to the gene . Furthermore, this assay endpoint can be referred to as a secondary readout, because this assay has produced multiple assay endpoints where this one serves a background control function. To generalize the intended target to other relatable targets, this assay endpoint is annotated to the background measurement intended target family, where the subfamily is internal marker.
Human liver HepG2 cells are transiently transfected with multiple reporter transcription units (MRTUs) in 6-well plates using FuGene 6 reagent (Roche; 3 ml FuGene/1 mg DNA). The MRTU constructs are regulated by a cis-regulating element (promoter). […] A major difference between the CIS and TRANS system is that in CIS activities of endogenous TFs are measured, whereas the TRANS assay evaluates changes in activities of exogenous, chimeric NR-Gal4 proteins. […] At the end of 24 hour incubation, total RNA was isolated using TriZol reagent (Invitrogen). The isolated RNA is then reverse-transcribed using oligo(dT) primer and Mo-MLV reverse transcriptase (Invitrogen) with DNAse I (Ambion) treatment for 30 min. The one-tenth of the produced cDNA was amplified by PCR using Taq DNA polymerase (Invitrogen) and two reporter sequence-specific primers. The PCR products were fluorescently labeled by primer extension with 6-arboxyfluorescein (6-FAM) 5'-labeled reporter sequence-specific primer (2 min at 95 C, 20 s at 68 C and 10 min at 72 C) and these products were digested with 5U of HpaI (New England Biolabs) for 2h at 37 C. The fragments were purified using Qiaquick PCR columns (Qiagen), analyzed on an ABI 3130xL genetic analyzer (Applied Biosystems) with peak positions identified by using a set of X-rhodamine (ROX)-labeled MapMarker1000 molecular weight standards (BioVentures). The raw capillary electrophoresis data was processed using Attagraph software (Attagene).

Compound	outcome
CCNc1cccc(C)c1	inactive
CC(=O)OC/C=C(\C)CCC=C(C)C	inactive
C[Si]1(C)O[Si](C)(C)O[Si](C)(C)O[Si](C)(C)O1	inactive
NS(=O)(=O)c1cc2c(cc1Cl)NCNS2(=O)=O	inactive
CCCCCCCCCCCC(=O)OC	inactive
Clc1cc(Cl)c(Cl)cc1Cl	inactive
CCCCCCCCCCCCCO	inactive
NC(=O)Cn1c(=O)cc(CCN2CCN(c3nccc4sccc34)CC2)c2ccc(F)cc21	inactive
NCC1(Cc2noc(=O)[nH]2)CCCCC1	inactive
CCCCCCCC=O	inactive
C[C@]12C=CC(=O)C=C1CC[C@@H]1[C@@H]2C(=O)C[C@@]2(C)[C@H]1CC[C@]2(O)C(=O)CO	inactive
CCOc1ccc2c(c1)C(C)=CC(C)(C)N2	inactive
CN1CCN(Cc2cc(-c3ccc4[nH]c(=O)oc4c3)co2)[C@@H](c2ccc(F)cc2)C1	inactive
Cc1cccc(Nc2cc(Cl)nc(SCC(=O)O)n2)c1C	inactive
CC=Cc1ccc(O)c(OC)c1	inactive
Cc1ccccc1Cl	inactive
CN[C@H]1CC[C@@H](c2ccc(Cl)c(Cl)c2)c2ccc(S(N)(=O)=O)cc21	inactive
Nc1ccccc1N	inactive
CN1CCCC1=O	inactive
CC1(C)NC(=O)NC1=O	inactive

Compound	outcome
CCCCCCCCCCCCCCCC	inactive
CCOC(=O)CCC(=O)OCC	inactive
CC(C)(C)c1cc(O)c(C(C)(C)C)cc1O	inactive
COc1ccc2c(c1)c(CC(=O)O)c(C)n2C(=O)c1ccc(Cl)cc1	inactive
Cc1ccc2ncccc2c1	inactive
Cc1ccc(C)c(O)c1C	inactive
CCOC(=O)C(C)(C)Oc1ccc(Cl)cc1	inactive
CC(C)c1ccc(C(=O)N=C(N)N)cc1S(C)(=O)=O	inactive
Cc1ccc(C)c(C)c1	inactive
Cc1oc(-c2ccccc2)nc1CCOc1cccc2c1ccn2CCC(=O)O	inactive
O=C(O)Cc1ccccc1Nc1c(Cl)cccc1Cl	inactive
Oc1ccc2c(c1)OC[C@@H](N1CCC(O)(c3ccc(F)cc3)CC1)[C@H]2O	inactive
Cc1cccc(C)c1O	inactive
Nc1nc(N)c2nc(CNc3ccc(C(=O)N[C@@H](CCC(=O)O)C(=O)O)cc3)cnc2n1	inactive
Cc1ccc(Cl)cc1	inactive
COc1ccc(C)cc1N	inactive
FC(F)(F)C(F)(F)C(F)(F)C(F)(F)C(F)(F)C(F)(F)CCI	inactive
CC1(C)CC(N=C=O)CC(C)(CN=C=O)C1 (stereo not given)	inactive
Cc1cc(NC(=O)C(=O)O)cc(C)c1Oc1ccc(O)c2c1CCC2	inactive
Cc1ccc(N(C)C)cc1	inactive
